# Assay results as given in PubChem BioAssay (NCATS).
# Several values for one entry are separate records, joined by “and”; a condition that tells them apart may be missing. Equal values may be shown once. Records with an inconclusive call do not appear. A call without a number means that no potency is given here. Some compounds were tested as several samples or in several runs, with calls that do not always agree. Activity calls are given as the source filed them. Unless noted, calls come from the whole dose curve; as a rule, active = well fitted curve in the direction sought with a large enough effect; inconclusive = small, poorly fitted or top-dose-only effect, or another doubt; inactive = no such curve, though single readings can be large; an effect the other way counts as inactive or inconclusive.
# Assays:
# [1] = biological target: Ubiquitin carboxyl-terminal hydrolase 1 (Homo sapiens) (UniProt O94782); assay: Inhibitors of USP1/UAF1: Pilot qHTS (AID 504865); note: nearly all actives have a fitted effect of over 35% in size; note: potency is the fitted concentration of half-maximal effect
# Chain of Ubiquitin carboxyl-terminal hydrolase 1 (Homo sapiens) (O94782 whole entry, looked up): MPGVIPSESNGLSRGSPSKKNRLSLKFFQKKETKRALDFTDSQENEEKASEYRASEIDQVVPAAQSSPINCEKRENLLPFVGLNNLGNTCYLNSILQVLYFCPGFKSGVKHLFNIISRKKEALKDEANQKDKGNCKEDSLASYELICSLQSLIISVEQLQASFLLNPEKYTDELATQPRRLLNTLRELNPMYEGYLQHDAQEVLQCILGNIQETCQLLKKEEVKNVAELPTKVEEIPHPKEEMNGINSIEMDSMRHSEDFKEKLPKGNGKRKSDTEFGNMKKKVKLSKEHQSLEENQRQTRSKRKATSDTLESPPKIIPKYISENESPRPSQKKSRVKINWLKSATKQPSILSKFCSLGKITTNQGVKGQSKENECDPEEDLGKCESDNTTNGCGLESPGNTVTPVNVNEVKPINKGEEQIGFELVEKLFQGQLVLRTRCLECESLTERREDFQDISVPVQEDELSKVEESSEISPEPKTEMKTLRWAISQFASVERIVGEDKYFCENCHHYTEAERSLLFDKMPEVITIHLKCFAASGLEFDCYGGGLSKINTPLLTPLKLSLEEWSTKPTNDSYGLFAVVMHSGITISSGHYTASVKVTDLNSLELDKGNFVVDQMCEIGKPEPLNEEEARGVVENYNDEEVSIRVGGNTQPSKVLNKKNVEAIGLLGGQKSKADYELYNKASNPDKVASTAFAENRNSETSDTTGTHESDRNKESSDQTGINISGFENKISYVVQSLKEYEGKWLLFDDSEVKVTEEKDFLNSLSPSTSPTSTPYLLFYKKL
# Summary of the method: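 Deubiquitinase activity followed as kinetic rhodamine fluorescence release from 150 nM Ub-Rho. 1 nM USP1/UAF1 with compound, after 15 min room-temperature preincubation, in HEPES pH 7.8 buffer containing TCEP, EDTA, BSA and Tween-20.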
# [2] = qHTS for Inhibitors of ATXN expression: Validation of Cytotoxic Assay (AID 588349)
# Summary of the method: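 HEK293 cells were dosed with titrated compounds for 72 hr at 37 degrees C. Viability was read by CellTiter Glo luminescence, with intracellular ATP as the marker of cell survival.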
# [3] = qHTS for Inhibitors of ATXN expression: Validation (AID 588378); note: series mostly up to about 57 µM; nearly all actives have a fitted effect of over 75% in size
# Summary of the method: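 Luciferase luminescence (Bright-Glo) from an ATXN2-FFLuc HEK293 line after 24 h compound exposure at 37 °C, preceded by a CellTiter-Fluor fluorescence viability read. Serial dilutions of a reference ATXN2 inhibitor and a luciferase inhibitor served as controls.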
# [4] = biological target: DNA dC->dU-editing enzyme APOBEC-3G (Homo sapiens) (UniProt Q9HC16); assay: qHTS for inhibitors of Vif-A3G interactions: Validation (AID 588379)
# Chain of DNA dC->dU-editing enzyme APOBEC-3G (Homo sapiens) (Q9HC16 whole entry, looked up): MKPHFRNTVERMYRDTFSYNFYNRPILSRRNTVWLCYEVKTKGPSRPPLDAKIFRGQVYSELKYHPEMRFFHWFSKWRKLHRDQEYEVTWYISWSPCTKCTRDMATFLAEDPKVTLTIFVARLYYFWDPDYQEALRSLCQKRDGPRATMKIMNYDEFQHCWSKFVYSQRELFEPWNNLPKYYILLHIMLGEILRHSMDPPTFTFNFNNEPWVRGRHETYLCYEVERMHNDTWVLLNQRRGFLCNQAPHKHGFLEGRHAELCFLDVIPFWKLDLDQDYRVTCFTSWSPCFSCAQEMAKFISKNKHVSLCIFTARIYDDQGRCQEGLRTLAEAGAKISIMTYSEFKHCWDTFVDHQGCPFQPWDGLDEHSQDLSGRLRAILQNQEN
# Summary of the method: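 HeLa cells stably expressing Vif and A3G-eYFP, 700 cells/well, incubated overnight at 37 deg C, then exposed to compound overnight at 37 deg C. Inhibition of Vif-mediated degradation read as increased yellow fluorescence (Ex 488/Em 500-530) by laser-scanning cytometry.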
# [5] = biological target: Estrogen receptor (Homo sapiens) (UniProt P03372); assay: qHTS assay for small molecule agonists of estrogen receptor alpha signaling (AID 588514; calls by dose curve; note: nearly all actives have a fitted effect of over 70% in size)
# Chain of Estrogen receptor (Homo sapiens) (P03372 whole entry, looked up): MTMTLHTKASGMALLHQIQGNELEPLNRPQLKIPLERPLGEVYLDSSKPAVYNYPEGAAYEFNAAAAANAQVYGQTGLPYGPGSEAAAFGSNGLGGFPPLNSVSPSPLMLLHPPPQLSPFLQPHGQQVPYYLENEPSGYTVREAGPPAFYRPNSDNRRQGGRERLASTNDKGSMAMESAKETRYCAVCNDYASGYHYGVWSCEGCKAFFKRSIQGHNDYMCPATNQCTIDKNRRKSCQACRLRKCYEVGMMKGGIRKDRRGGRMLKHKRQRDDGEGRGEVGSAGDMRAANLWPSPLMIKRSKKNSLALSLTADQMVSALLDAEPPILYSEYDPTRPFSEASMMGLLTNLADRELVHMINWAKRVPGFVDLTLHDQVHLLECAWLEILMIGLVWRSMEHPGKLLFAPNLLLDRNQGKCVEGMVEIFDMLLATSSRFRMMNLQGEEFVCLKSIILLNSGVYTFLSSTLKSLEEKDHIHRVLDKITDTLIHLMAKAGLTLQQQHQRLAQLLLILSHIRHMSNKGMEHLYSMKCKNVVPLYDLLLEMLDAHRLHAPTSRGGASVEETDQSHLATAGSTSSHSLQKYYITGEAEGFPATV
# Summary of the method: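 ER-alpha-UAS-bla GripTite HEK 293 cells in medium with 2% charcoal/dextran-treated FBS were treated with compound titrations at 37 C for 18 hrs; beta-lactamase reporter read by CCF4 fluorescence after 2 hrs at RT.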
# [6] = biological target: Bile acid receptor (Homo sapiens) (UniProt Q96RI1); assay: qHTS assay for small molecule antagonists of farnesoid X receptor signaling (AID 588526; calls by dose curve)
# Chain of Bile acid receptor (Homo sapiens) (Q96RI1 whole entry, looked up): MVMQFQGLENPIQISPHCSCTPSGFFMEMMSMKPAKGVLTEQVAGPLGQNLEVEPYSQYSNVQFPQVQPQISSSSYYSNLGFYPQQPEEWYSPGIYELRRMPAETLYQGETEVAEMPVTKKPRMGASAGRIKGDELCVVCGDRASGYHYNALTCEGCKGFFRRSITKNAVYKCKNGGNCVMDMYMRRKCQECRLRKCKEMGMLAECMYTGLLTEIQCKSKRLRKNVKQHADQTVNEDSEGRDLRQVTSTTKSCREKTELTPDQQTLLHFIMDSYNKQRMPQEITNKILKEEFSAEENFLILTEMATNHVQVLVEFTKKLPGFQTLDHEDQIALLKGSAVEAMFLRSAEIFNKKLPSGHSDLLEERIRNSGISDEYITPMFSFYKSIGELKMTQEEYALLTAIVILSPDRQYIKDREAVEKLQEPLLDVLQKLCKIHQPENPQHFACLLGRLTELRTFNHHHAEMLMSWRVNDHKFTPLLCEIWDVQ
# Summary of the method: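 Beta-lactamase reporter antagonist mode: HEK293T FXR-UAS-bla cells, titrated compound, CDCA stimulation, 16 h 37 C, CCF4 dye 2 h RT. Data normalized to CDCA 50 uM and DMSO; Hill-fit IC50.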
# [7] = biological target: Glucocorticoid receptor (Homo sapiens) (UniProt P04150); assay: qHTS assay for small molecule antagonists of glucocorticoid receptor signaling (AID 588533; active = well fitted inhibition curve with a large enough effect in the signal ratio, with a control signal flat, not every such curve was filed as active; the % refers to the signal ratio;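 note: cells stimulated with 2 nM dexamethasone as agonist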)
# Chain of Glucocorticoid receptor (Homo sapiens) (P04150 whole entry, looked up): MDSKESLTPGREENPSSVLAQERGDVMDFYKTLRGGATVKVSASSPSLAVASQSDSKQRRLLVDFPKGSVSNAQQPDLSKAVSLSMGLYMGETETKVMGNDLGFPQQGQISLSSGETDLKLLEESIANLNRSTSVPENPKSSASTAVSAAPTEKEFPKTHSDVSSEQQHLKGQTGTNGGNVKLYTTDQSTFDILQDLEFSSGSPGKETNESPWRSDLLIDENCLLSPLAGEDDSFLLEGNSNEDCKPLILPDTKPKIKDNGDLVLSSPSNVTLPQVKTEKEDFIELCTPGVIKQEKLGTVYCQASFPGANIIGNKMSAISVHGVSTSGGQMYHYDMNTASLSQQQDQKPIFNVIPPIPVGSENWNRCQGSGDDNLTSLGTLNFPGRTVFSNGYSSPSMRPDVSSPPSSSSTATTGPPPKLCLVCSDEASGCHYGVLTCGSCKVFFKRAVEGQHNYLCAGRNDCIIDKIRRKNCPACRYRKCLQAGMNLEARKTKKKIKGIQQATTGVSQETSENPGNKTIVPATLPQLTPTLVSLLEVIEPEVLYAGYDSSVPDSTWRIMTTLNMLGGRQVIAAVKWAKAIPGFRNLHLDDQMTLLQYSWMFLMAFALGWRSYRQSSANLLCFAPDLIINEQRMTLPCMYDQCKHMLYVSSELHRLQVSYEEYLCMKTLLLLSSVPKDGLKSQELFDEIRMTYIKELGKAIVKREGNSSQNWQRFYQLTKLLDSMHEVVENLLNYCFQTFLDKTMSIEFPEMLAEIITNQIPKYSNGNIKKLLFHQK
# Summary of the method: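 Antagonist-mode qHTS: compound titrations added to GRE-bla HeLa cells, then dexamethasone 2 nM final; 18 h, 37 C. CCF4 FRET fluorescence normalized to dexamethasone and DMSO; IC50 from Hill fit.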
# [8] = qHTS assay for small molecule antagonists of peroxisome proliferator-activated receptor delta signaling (AID 588535); conditions: HEK293T PPARd-UAS-bla, beta-lactamase FRET ratio, 18 h; 460 nm channel;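 note: cells co-treated with a PPAR-delta agonist as stimulator during compound exposure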
# Summary of the method: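 Cell-based beta-lactamase assay in antagonist mode: 4000 HEK293T PPAR-delta-UAS-bla cells per well, 5 hr preincubation then 18 hr compound incubation at 37 C. IC50 obtained by Hill equation fitting.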
# [9] = biological target: Androgen receptor (Homo sapiens) (UniProt P10275); assay: qHTS assay for small molecule agonists of androgen receptor signaling (AID 588515; active = well fitted curve in the direction sought with a large enough effect in the signal ratio, with a control signal flat; the % refers to the signal ratio); conditions: AR-UAS-bla HEK293, beta-lactamase ratio, agonist 16 h; stronger effect = higher value
# Chain of Androgen receptor (Homo sapiens) (P10275 whole entry, looked up): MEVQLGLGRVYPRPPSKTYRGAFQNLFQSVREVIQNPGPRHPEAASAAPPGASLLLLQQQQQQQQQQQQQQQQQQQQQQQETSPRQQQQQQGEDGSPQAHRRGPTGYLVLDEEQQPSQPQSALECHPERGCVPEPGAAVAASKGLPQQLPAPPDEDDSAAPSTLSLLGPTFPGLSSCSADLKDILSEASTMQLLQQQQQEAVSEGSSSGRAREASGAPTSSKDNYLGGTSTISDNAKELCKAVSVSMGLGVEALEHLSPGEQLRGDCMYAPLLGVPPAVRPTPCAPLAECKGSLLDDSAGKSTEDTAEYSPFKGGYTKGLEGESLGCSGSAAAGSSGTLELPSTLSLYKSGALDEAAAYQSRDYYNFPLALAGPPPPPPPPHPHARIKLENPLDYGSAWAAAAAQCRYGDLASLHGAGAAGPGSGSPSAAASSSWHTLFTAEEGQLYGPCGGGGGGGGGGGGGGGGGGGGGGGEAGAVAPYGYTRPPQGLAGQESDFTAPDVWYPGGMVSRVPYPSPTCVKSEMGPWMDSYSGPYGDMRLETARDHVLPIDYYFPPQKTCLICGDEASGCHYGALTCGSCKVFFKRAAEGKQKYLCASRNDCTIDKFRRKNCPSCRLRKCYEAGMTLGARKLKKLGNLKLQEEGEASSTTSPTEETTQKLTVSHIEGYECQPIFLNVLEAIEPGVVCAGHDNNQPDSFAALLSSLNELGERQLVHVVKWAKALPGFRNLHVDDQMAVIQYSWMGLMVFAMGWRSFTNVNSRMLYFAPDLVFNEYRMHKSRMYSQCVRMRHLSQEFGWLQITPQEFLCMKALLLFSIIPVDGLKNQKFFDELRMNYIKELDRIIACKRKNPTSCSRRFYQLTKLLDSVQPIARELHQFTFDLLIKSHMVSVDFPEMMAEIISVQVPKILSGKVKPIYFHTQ
# Summary of the method: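 EC50 and efficacy came from Hill fits of titrations (up to 92 uM) normalized to 30 nM R1881 as 100% and DMSO as 0%. Compound exposure was 16 h at 37 C on AR-UAS-bla HEK293 cells, with a 405/460/530 nm CCF4 fluorescence read.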
# [10] = biological target: Androgen receptor (Homo sapiens) (UniProt P10275); assay: qHTS assay for small molecule antagonists of androgen receptor signaling (AID 588516; active = well fitted curve in the direction sought with a large enough effect in the signal ratio, with a control signal flat, not every such curve was filed as active; the % refers to the signal ratio)
# Summary of the method: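 Antagonist mode: inhibition of R1881-stimulated (10 nM final) bla reporter in GeneBLAzer AR HEK 293 cells, 16 h at 37C, compounds titrated. IC50 and efficacy from Hill-equation fits of 405/460–530 nm FRET ratios.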
structure (smiles),measurement,setting,value
NCCc1cnc[nH]1,Potency,[1],44.7 µM (active) and inactive
same,outcome,[2],inactive
same,Potency,[3],inactive
COc1ccc2[nH]cc(CCNC(C)=O)c2c1,Potency,[1],inactive
same,outcome,[2],inactive
same,Potency,[3],inactive
same,outcome,[4],inactive
same,outcome,[5],inactive
same,Potency,[6],inactive
same,Potency,[7],inactive
same,max response,[8],14.8% and 21.6% and 4.95%
Clc1ccc2nsnc2c1NC1=NCCN1,Potency,[1],inactive
same,outcome,[2],inactive
same,Potency,[3],inactive
CC(C(=O)O)c1cccc(C(=O)c2ccccc2)c1 (stereo not given),Potency,[1],inactive
same,outcome,[2],inactive
same,Potency,[3],inactive
Cn1c(=O)c2c(ncn2C)n(C)c1=O,Potency,[1],inactive
same,outcome,[2],inactive
same,Potency,[3],inactive
same,outcome,[4],inactive
same,Potency,[7],inactive
Clc1ccc2c(c1)C(N1CCNCC1)=Nc1ccccc1O2,Potency,[1],inactive
Cc1ccc(C(=O)Nc2ccc(S(=O)(=O)O)c3cc(S(=O)(=O)O)cc(S(=O)(=O)O)c23)cc1NC(=O)c1cccc(NC(=O)Nc2cccc(C(=O)Nc3cc(C(=O)Nc4ccc(S(=O)(=O)O)c5cc(S(=O)(=O)O)cc(S(=O)(=O)O)c45)ccc3C)c2)c1,Potency,[1],14.1 µM (active) and 7.94 µM (active) and 5.01 µM (active)
same,outcome,[2],inactive
same,Potency,[3],inactive
same,outcome,[4],inactive
CC(C)(Oc1ccc(C2CC2(Cl)Cl)cc1)C(=O)O (stereo not given),Potency,[1],inactive
same,outcome,[2],inactive
same,Potency,[3],inactive
same,activation,[9],-8.82% (inactive)
same,outcome,[10],inactive
same,Potency,[7],inactive
same,max response,[8],-19.7%
Cc1cc(C(C)(C)C)cc(C)c1CC1=NCCN1,Potency,[1],inactive
CN1C(C(=O)Nc2ccccn2)=C(O)c2ccccc2S1(=O)=O,Potency,[1],inactive
same,outcome,[2],inactive
same,Potency,[3],inactive
same,outcome,[4],inactive
COc1ccccc1OCCNCC(O)COc1cccc2[nH]c3ccccc3c12 (stereo not given),Potency,[1],inactive
CN(Cc1cnc2nc(N)nc(N)c2n1)c1ccc(C(=O)N[C@@H](CCC(=O)O)C(=O)O)cc1,Potency,[1],inactive
same,outcome,[2],inactive
same,Potency,[3],inactive
same,outcome,[4],inactive
same,activation,[9],0.214% (inactive)
O=C(CCCN1CCC(O)(c2ccc(Cl)cc2)CC1)c1ccc(F)cc1,Potency,[1],inactive
same,outcome,[2],inactive
same,Potency,[3],inactive
same,outcome,[4],inactive
same,Potency,[6],inactive
same,Potency,[7],inactive
NCCS(=O)(=O)O,Potency,[1],inactive
same,outcome,[2],inactive
same,Potency,[3],inactive
same,outcome,[4],inactive
same,outcome,[5],inactive
same,Potency,[7],inactive
NC(=O)NO,Potency,[1],inactive
same,outcome,[2],inactive
same,Potency,[3],inactive
COc1ccc(C2CNC(=O)C2)cc1OC1CCCC1 (stereo not given),Potency,[1],inactive
same,outcome,[2],inactive
same,Potency,[3],inactive
CS(=O)(=O)CCNCc1ccc(-c2ccc3ncnc(Nc4ccc(OCc5cccc(F)c5)c(Cl)c4)c3c2)o1,Potency,[1],inactive
CC(CCc1ccc(O)cc1)NCCc1ccc(O)c(O)c1 (stereo not given),Potency,[1],inactive
CN(C)c1nc(N(C)C)nc(N(C)C)n1,Potency,[1],inactive
same,outcome,[2],inactive
same,Potency,[3],inactive
CN1CCN2c3ccccc3Cc3ccccc3C2C1 (stereo not given),Potency,[1],inactive
CC(=O)OCC(CCn1cnc2cnc(N)nc21)COC(C)=O,Potency,[1],inactive
COc1cc2nc(N(C)CCCNC(=O)C3CCCO3)nc(N)c2cc1OC (stereo not given),Potency,[1],inactive
same,outcome,[2],inactive
same,Potency,[3],inactive
Nc1nc2c(ncn2COC(CO)CO)c(=O)[nH]1,Potency,[1],inactive
same,outcome,[2],inactive
same,Potency,[3],inactive
NC(=O)OCC(COC(N)=O)c1ccccc1,Potency,[1],inactive
same,outcome,[2],inactive
same,Potency,[3],inactive
same,outcome,[4],inactive
CC(C)(C)C(=O)Oc1ccc(S(=O)(=O)Nc2ccccc2C(=O)NCC(=O)O)cc1,Potency,[1],inactive
CC[C@@]1(O)C(=O)OCc2c1cc1n(c2=O)Cc2cc3c(CN(C)C)c(O)ccc3nc2-1,Potency,[1],79.4 µM (active)
CN(C)CCC=C1c2ccccc2C=Cc2ccccc21,Potency,[1],inactive
CC#C[C@]1(O)CC[C@H]2[C@@H]3CCC4=CC(=O)CCC4=C3[C@@H](c3ccc(N(C)C)cc3)C[C@@]21C,Potency,[1],inactive
NS(=O)(=O)c1cc2c(cc1Cl)NCNS2(=O)=O,Potency,[1],inactive
same,outcome,[2],inactive
same,Potency,[3],inactive
same,outcome,[5],inactive
same,Potency,[6],inactive
same,Potency,[7],inactive
